Data on 8 compounds can be found in PubChem BioAssay (Tox21).

A short description of experiment [1]: qHTS assay for small molecules that induce genotoxicity in human embryonic kidney cells expressing luciferase-tagged ATAD5 (AID 651632). Also: nearly all actives have a fitted effect of over 15% in size. Also: potency is read from the fitted curve at half-maximal effect. The method, boiled down:
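HEK293T cells carrying luciferase-tagged ATAD5 were given compound or DMSO vehicle and incubated 16 hr at 37C, 5% CO2. Luciferase activity was read after 30 min at room temperature with Amplite; a rise signals genotoxic stress.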

Experiment [2] in a line: qHTS assay for small molecule agonists of the p53 signaling pathway - cell viability (AID 651633; calls by dose curve;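 also: p53RE-bla HCT reporter cells with a stable beta-lactamase p53 reporter; series mostly up to about 83 µM; nearly all actives have a fitted effect of over 30% in size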). The method, boiled down:
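p53RE-bla cells, seeded at 4,000 per well and rested 5 h at 37 C/5% CO2, received compounds in DMSO for 16 h at 37 C. CellTiter-Glo was then added, and luminescence was read after 30 min at room temperature to gauge cytotoxicity.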
On the technique in general: In qHTS, concentration-response curves come from the screen itself.

Experiment [3] in a line: qHTS assay for small molecules that induce genotoxicity in human embryonic kidney cells expressing luciferase-tagged ATAD5 - cell viability (AID 651634; calls by dose curve; also: nearly all actives have a fitted effect of over 25% in size). The method, boiled down: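 HEK293T cells carrying luciferase-tagged ATAD5, 2,000 cells/well, exposed to compound for 15.5 hr at 37C. Viability read as live-cell protease activity by CellTiter-Fluor fluorescence after 30 min at 37C.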

The nature of experiment [4]: qHTS assay for small molecule disruptors of the mitochondrial membrane potential - cell viability (AID 720634; calls by dose curve;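 also: human HepG2 liver cancer cells; series mostly up to about 83 µM; nearly all actives have a fitted effect of over 20% in size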). The method, boiled down:
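HepG2 cells, 2,000 per well, attached overnight, then treated 1 hr at 37 C, 5% CO2. Viability read as ATP by CellTiter-Glo luminescence after 30 min at room temperature. Read in the same wells as the m-MPI membrane-potential dye assay.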

Experiment [5] can be described thus: qHTS assay for small molecule disruptors of the mitochondrial membrane potential (AID 720635). Also: potency is read from the fitted curve at half-maximal effect. In a few lines: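 HepG2 cells (2,000/well) attached overnight at 37C, then took compound for 1 hr at 37C, 5% CO2. Mito-MPS dye was added for 30 min; fluorescence was read at 490/535 nm (monomers) and 540/590 nm (aggregates).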
Experiment [6] in a line: qHTS assay to test for compound auto fluorescence at 590 nm (red) in HepG2 cells (AID 720674). In a few lines:
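Rose Bengal sodium served as the red fluorophore standard. HepG2 monolayers (overnight attachment, MEM with 10% FBS) were exposed to test compounds for 1 hr at 37 C and read at Ex 540/Em 590 nm.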

Experiment [7] is described as follows: qHTS assay to test for compound auto fluorescence at 535 nm (green) in HepG2 cells (AID 720675).
The nature of experiment [8]: qHTS assay to test for compound auto fluorescence at 460 nm (blue) in HEK293 cells (AID 720678). In a few lines: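 Measured: blue fluorescence (Ex 405/Em 460 nm) of compound-treated HEK293 cells, incubated overnight at 37C with 5% CO2 and scaled to triamterene equivalents.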
Experiment [9] is described as follows: qHTS assay to test for compound auto fluorescence at 590 nm (red) in HEK293 cells (AID 720679). The method, boiled down: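 Using HEK293 cells at 2,000 per well, the screen added 23 nL of each compound after cell attachment and incubated overnight (37C, 5% CO2). The plate reader then captured red-label fluorescence, Ex/Em 540/590nm.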
Experiment [10] in a line: qHTS assay to test for compound auto fluorescence at 535 nm (green) in HEK293 cells (AID 720680).
Experiment [11] is described as follows: qHTS assay to test for compound auto fluorescence at 460 nm (blue) in HEK293 cell free culture (AID 720681). In a few lines:
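Test compounds were pinned into cell-free culture medium (DMEM with 10% FBS) and fluorescence was read directly at Ex/Em 405/460 nm. Signals were expressed as fluorescence equivalents of triamterene, with DMSO vehicle as control.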

Experiment [12] in a line: qHTS assay to test for compound auto fluorescence at 535 nm (green) in HEK293 cell free culture (AID 720682). In a few lines: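 Intrinsic compound fluorescence is measured in culture medium containing 10% FBS, with excitation at 485 nm and detection at 535 nm, referenced to fluorescein.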
The nature of experiment [13]: qHTS assay to test for compound auto fluorescence at 590 nm (red) in HEK293 cell free culture (AID 720683). The method, boiled down:
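Tox21 10K library compounds were pinned into cell-free DMEM with 10% FBS and fluorescence was read at excitation 540 nm. Activity is expressed as Rose Bengal sodium equivalency.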

The nature of experiment [14]: qHTS assay to test for compound auto fluorescence at 590 nm (red) in HepG2 cell free culture (AID 720684). The method, boiled down:
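Red fluorescence (540 nm excitation, 590 nm emission) was measured after compound transfer into cell-free MEM supplemented with 10% FBS. Values are equivalencies against Rose Bengal sodium.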

Experiment [15] is described as follows: qHTS assay to test for compound auto fluorescence at 460 nm (blue) in HepG2 cell free culture (AID 720685). In a few lines: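 Compound (23 nL) or DMSO pinned into cell-free MEM with 10% FBS; blue fluorescence read at 405/460 nm excitation/emission, expressed as auto-fluorescence equivalency to triamterene.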
The nature of experiment [16]: qHTS assay to test for compound auto fluorescence at 535 nm (green) in HepG2 cell free culture (AID 720686).
Experiment [17] is described as follows: qHTS assay to test for compound auto fluorescence at 460 nm (blue) in HepG2 cells (AID 720687). The method, boiled down: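 Cells (2,000/well in MEM with 10% FBS) attached overnight at 37 C, then were exposed to compound or DMSO for 1 hr at 37 C, 5% CO2. Fluorescence read at Ex/Em 405/460 nm, expressed as triamterene-equivalent signal.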
The target of experiment [18] is Glucocorticoid receptor (Homo sapiens) (UniProt P04150). Nature of the experiment: qHTS assay to identify small molecule agonists of the glucocorticoid receptor (GR) signaling pathway (AID 720691; active = well fitted activation curve with a large enough effect in the signal ratio in the repeat runs, not every such curve was filed as active; the % refers to the signal ratio). In a few lines: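 GR-bla HeLa cells carrying a GRE-driven beta-lactamase reporter, exposed to compounds for 18 h at 37 C. Reporter activation read as fluorescence after 2 h with LiveBLAzer B/G FRET substrate at room temperature.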

The target is the same in experiment [19]. Nature of the experiment: qHTS assay to identify small molecule antagonists of the glucocorticoid receptor (GR) signaling pathway (AID 720692; active = well fitted inhibition curve with a large enough effect in the signal ratio in the repeat runs, not every such curve was filed as active; the % refers to the signal ratio; also: potency is read from the fitted curve at half-maximal effect). The method, boiled down: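 GR-bla HeLa cells carrying a GRE-driven beta-lactamase reporter received compound after 4 h plating, then dexamethasone (5 nM final). After 18 h at 37C, the FRET substrate was loaded for 2 h at room temperature and fluorescence read.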

Where “and” joins values, the source holds several entries; their conditions need not be identical. Equal values may be shown once. A number with no mark means an inactive call. Results filed as inconclusive are left out. Calls of active or inactive are those of the source. Unless noted, calls follow the shape of the dose curve; as a rule, active = well fitted curve in the direction sought with a large enough effect in the repeat runs; inconclusive = weak or mixed curves; inactive = no such curve, though single readings can be large; an effect the other way counts as inactive or inconclusive.

Glucocorticoid receptor (Homo sapiens), sequence (P04150 whole entry, looked up): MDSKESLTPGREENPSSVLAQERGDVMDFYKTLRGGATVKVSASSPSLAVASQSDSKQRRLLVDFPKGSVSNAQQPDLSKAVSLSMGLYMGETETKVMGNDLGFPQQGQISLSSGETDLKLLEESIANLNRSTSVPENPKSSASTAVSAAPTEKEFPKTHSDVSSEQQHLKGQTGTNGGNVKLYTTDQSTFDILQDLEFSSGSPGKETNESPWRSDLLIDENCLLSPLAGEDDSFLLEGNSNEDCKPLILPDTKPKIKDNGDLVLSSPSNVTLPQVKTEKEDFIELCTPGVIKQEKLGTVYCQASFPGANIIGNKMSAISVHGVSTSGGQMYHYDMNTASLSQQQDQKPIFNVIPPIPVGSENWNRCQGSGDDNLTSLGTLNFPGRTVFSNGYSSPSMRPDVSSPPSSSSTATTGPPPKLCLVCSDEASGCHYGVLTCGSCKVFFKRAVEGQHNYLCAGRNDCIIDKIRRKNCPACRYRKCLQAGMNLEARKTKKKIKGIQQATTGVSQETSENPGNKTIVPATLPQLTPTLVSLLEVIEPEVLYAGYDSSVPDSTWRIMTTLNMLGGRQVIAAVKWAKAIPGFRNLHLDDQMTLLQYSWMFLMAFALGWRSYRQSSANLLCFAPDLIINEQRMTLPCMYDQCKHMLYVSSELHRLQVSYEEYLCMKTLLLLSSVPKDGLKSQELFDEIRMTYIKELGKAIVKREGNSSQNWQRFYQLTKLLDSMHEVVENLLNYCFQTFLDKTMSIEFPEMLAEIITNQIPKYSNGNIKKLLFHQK

Turning to `CC(=O)OC(c1ccccc1)C(Cl)(Cl)Cl` (stereo not given), the Potency entry in experiment [1], in experiment [2], in [3], in experiment [4] and in [18] was “inactive” throughout. The Potency in experiment [5] is 54.5 µM (active). Further, the compound was classed as inactive in experiment [6], in experiment [7], in [8], in experiment [9], in [10] and in [11]. The outcome in experiment [12], in experiment [13], in [14], in [15], in experiment [16] and in experiment [17] was inactive.
As for `Nc1ccccc1C(=O)OCCc1ccccc1`, the Potency was 1.09 µM (active) and 433 nM (active) in experiment [1]; 48.8 µM (active) and 43.3 µM (active) in experiment [5]. The Potency entry in [2], in experiment [3] and in [19] was “inactive” in each case. Moreover, the outcome in experiment [6], in experiment [7], in experiment [8], in experiment [9], in [10] and in experiment [11] was inactive. Besides, the call in experiment [12], in experiment [13], in experiment [14], in experiment [15], in [16] and in experiment [17] was inactive.
As for `O=P(OCC(Br)CBr)(OCC(Br)CBr)OCC(Br)CBr` (stereo not given), the Potency entry in [1], in [2], in experiment [3] and in experiment [18] was “inactive” each time. Besides, the outcome in experiment [6], in experiment [8], in [9], in experiment [10], in [11] and in experiment [12] was inactive. Moreover, the compound was called inactive in experiment [13], in [14], in experiment [15], in experiment [16] and in [17]. Further, in experiment [19], the Potency is 55.7 µM (active).
Take `O=S(=O)(c1ccccc1)c1ccccc1`: the Potency entry in [1], in [2], in experiment [3] and in [4] was “inactive” throughout. Besides, the compound was called inactive in experiment [6], in [7], in [8], in [9], in experiment [10] and in [11]. Also, the outcome in [12], in experiment [13], in [14], in [15], in [16] and in [17] was inactive.
On to `CC(C)(C)c1ccc(CCOc2ncnc3ccccc23)cc1`, for which the Potency result in [1], in experiment [2], in [4] and in experiment [5] was “inactive” throughout. Moreover, the call in experiment [6], in experiment [7], in experiment [8], in experiment [9], in experiment [10] and in experiment [11] was inactive. For the same compound, the result in experiment [12], in [13], in experiment [14], in [15], in experiment [16] and in experiment [17] was inactive.
`Cc1ccc(N)c(C)c1`: the Potency result in experiment [1], in experiment [2], in [3], in experiment [4] and in experiment [5] was “inactive” in each case. The result in experiment [6], in [7], in experiment [8], in [9], in [10] and in [11] was inactive. For the same compound, the result in experiment [12], in experiment [13], in experiment [14], in experiment [15], in [16] and in [17] was inactive.
On to `O=CC=O`, for which the Potency result in [1], in experiment [2], in [4], in experiment [5], in experiment [18] and in experiment [19] was “inactive” in each case. For the same compound, the result in experiment [6], in experiment [7], in experiment [8], in [9], in experiment [10] and in experiment [11] was inactive. The outcome in [12], in [13], in [14], in [15], in experiment [16] and in experiment [17] was inactive.
Regarding `CC(Oc1cc(Cl)c(Cl)cc1Cl)C(=O)O` (stereo not given), the Potency result in experiment [1], in experiment [2], in experiment [3], in experiment [4] and in experiment [19] was “inactive” each time. In addition, the call in experiment [6], in experiment [7], in experiment [8], in [9], in experiment [10] and in experiment [11] was inactive. Further, the outcome in experiment [12], in experiment [13], in [14], in [15], in experiment [16] and in experiment [17] was inactive.
